# Bioassay records as filed in PubChem.
# EBV LMP1 NFkB – EBV LMP1-driven NF-kappaB luciferase reporter inhibitors, primary screen, cell-based, luminescence, single point; LMP1-induced NF-kappaB luciferase reporter cells; inhibition, % at 12.5 µM; actives 0.69% (n = 350,000); in the data active = inhibition above about 41%; inconclusive = no clear call, values can overlap the other calls;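 note: 0% = neutral control wells and 100% = reference inhibitor control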
# TRPM1 prom inh – inhibitors of MITF-dependent TRPM1 promoter reporter, primary screen, cell-based, SK-MEL-5, single point, luciferase; actives 0.83% (n = 330,000); inhibition, % at 12.5 µM; SK-MEL-5 TRPM1 promoter luciferase, 24 h;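 active = mean inhibition across replicates of 60% or more, whatever share of single replicates reaches that level; inconclusive = some that reach 60%, reason not given; inactive = mean inhibition across replicates below 60%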
# TWEAK-Fn14 inh – inhibitors of TWEAK-Fn14 signaling, primary screen, luciferase reporter cells, uHTS | actives 2% (n = 360,000) | AID 1159606, 2016 | inhibition, % at 10 µM | TWEAK-stimulated Fn14 reporter cells, luciferase luminescence, 8 h; in the data active = inhibition above about 50%
# Shn3 inh set2 – reduction of Shn3 3'UTR firefly luciferase signal, primary screen, Schnurri-3 inhibitor project, cell-based, Clone20 osteoblasts, set 2; Clone20 osteoblast Shn3 3'UTR firefly luciferase, 24 h; inhibition, % at 12.5 µM; actives 0.52% (n = 360,000); AID 588674, 2011;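 active = mean inhibition of at least 75% with every replicate also reaching 75%; inconclusive = mean inhibition at least 75% but some replicate below; inactive = mean inhibition below 75%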;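 note: 0% = median of neutral control wells and 100% = pilot-screen positive control compound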
# TROY NFkB inh – inhibitors of TROY-driven NF-kB signaling, primary screen, Q293 LMP1-TROYcd cells, NF-kB luciferase, uHTS. Q293 LMP1-TROYcd NF-kB luciferase reporter, 4 h. inhibition, % at 10 µM. actives 0.98% (n = 360,000);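 active = compounds whose plate-normalised and pattern-corrected inhibition of the luciferase reporter signal at the single screening dose is 50% or more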
# Peg3 promoter – Peg3 promoter-driven luciferase inhibitors, primary screen, cell-based, HeLa, luciferase luminescence; HeLa PEG-Prom luciferase reporter, overnight; AID 588405, 2011; inhibition, % at 20 µM; actives 1.7% (n = 360,000);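 active = inhibition of at least 50% at 20 µM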
# * = called active by the depositor; ? = inconclusive; . = not tested or not shown. Compounds with a hit are over-represented: about 4.1% of the library has one in this group of screens.
SMILES,EBV LMP1 NFkB,TRPM1 prom inh,TWEAK-Fn14 inh,Shn3 inh set2,TROY NFkB inh,Peg3 promoter
O=C(Nc1ccccc1O)N1c2ccccc2Sc2ccccc21,-5,-2,-11,-6,-35,0
COc1cc2c(cc1NC(=O)CN1C(=O)NC3(CCc4ccccc43)C1=O)oc1ccccc12 (configuration not stated),-20,3,62*,9,5,57*
CCn1c2ccccc2c2cc(C3C(C#N)=C(N)Oc4n[nH]c(COC)c43)ccc21 (configuration not stated),92*,10,4,1,-6,89*
CC(C)c1ccc(-c2csc3ncnc(N4CCN(C)CC4)c23)cc1,49*,-3,51*,49,7,1
Cc1ccccc1N1CCN(S(=O)(=O)c2ccc3oc(=O)ccc3c2)CC1,-20,8,12,7,22,7
CC(C)(C)c1ccc(C(=O)NCCC(=O)Nc2ccc3c(c2)OCCO3)cc1,10,-11,67*,-3,65*,-12
Cc1ccnc2c1ccc1c(C)ccnc12,84*,77*,-7,90*,-15,-8
O[C@H]1CN(Cc2cccs2)[C@@H](c2ccccc2)C[C@@H]1n1cc(-c2ccc(F)cc2)nn1,1,.,-24,-13,0,41
Cc1c2cnn(CC(=O)N3CCOCC3)c(=O)c2c(C)n1Cc1ccc(F)cc1,.,.,7,-4,6,4
O=[N+]([O-])c1ccc(N=Nc2c(Cl)cc(O)cc2Cl)cc1,35,18,87*,72,27,72*
Brc1ccc(NCc2cccc3ccccc23)nc1,-11,-27,-10,-3,-28,-53
O=C(NC1CC1)C1C2C3C4CC5C3C5C4C12 (configuration not stated),-1,12,5,4,-2,-31
COc1cc2nc(NCC3CCCO3)n3nc(-c4cccnc4)nc3c2cc1OC (configuration not stated),-11,1,-1,5,10,55*
Oc1c(Cl)cc(Cl)cc1/C=N/Nc1ncc(Br)cn1,?,66*,-11,90*,-9,38
COc1ccc(NC(=O)N(C)C[C@H]2Oc3cc(Br)ccc3S(=O)(=O)N([C@H](C)CO)C[C@@H]2C)cc1,15,.,-8,-26,4,4
Cc1nc(SCC(=O)N(CC(C)C)C2CCS(=O)(=O)C2)c2c(C)c(C)sc2n1 (configuration not stated),5,1,-5,5,3,-1
Cc1c(CCOC(=O)CC23CC4CC(CC(C4)C2)C3)sc[n+]1Cc1ccccc1,0,18,-19,25,13,-8
COc1ccc(-c2nnn(CC(=O)Nc3ccc4c(c3)OCCO4)n2)cc1OC,-8,-9,-14,85*,-14,5
Cn1c(N)c(C(=O)CSc2nn(-c3ccccc3)c(=S)s2)c(=O)n(C)c1=O,16,8,54*,27,58*,-51
CSc1ccccc1OCc1cc(C(=O)N2CCC[C@H]2C(N)=O)no1,63*,1,28,1,7,-6
COc1ccc(-n2ncc3c(NCC4CCCO4)ncnc32)cc1 (configuration not stated),-4,-33,39,-70,-31,-209
O=C(O)c1sccc1SCc1ccc(Cl)c(Cl)c1,0,-1,-6,-4,-31,-30
[O-]/C(=C(\C(=S)Nc1cccc2ccccc12)[n+]1ccccc1)c1ccc(OC(F)F)cc1,-11,11,43,-4,82*,-4
COc1ccc(OCc2cccc(C(=O)Nc3cc(C)on3)c2)cc1,81*,?,14,14,-56,-1
CCCOc1ccc(-c2nnc(-c3ccco3)o2)cc1,28,-16,72*,6,34,-22
SMILES,EBV LMP1 NFkB,TRPM1 prom inh,TWEAK-Fn14 inh,Shn3 inh set2,TROY NFkB inh,Peg3 promoter
CC1(C)C(/C=C/C=C/C=C/C=C2\N(CCCCS(=O)(=O)O)c3ccc4ccccc4c3C2(C)C)=[N+](CCCCS(=O)(=O)[O-])c2ccc3ccccc3c21,4,21,55*,-8,10,30
CC1(C)CC(C(CCN(Cc2ccccc2)C(=O)c2ccco2)c2ccc(F)cc2)CCO1 (configuration not stated),4,-6,32,9,22,51*
CCN1CCN(S(=O)(=O)c2ccc(C(C)(C)C)cc2)CC1,-3,9,-21,-16,-4,6
NC(Cc1ccc(C(F)(F)F)cc1)c1csc(NC(=O)NCCc2ccccc2)n1 (configuration not stated),.,.,-5,52,4,109*
Cc1ccc(N2C(=O)Nc3ccc(Br)cc3C2(O)C(=O)NCCN(C)C)cc1C (configuration not stated),4,-3,14,2,13,9
COc1ccc(-c2cc(C)no2)cc1S(=O)(=O)N1CCCN(Cc2ccccc2Cl)C1,3,-5,-15,-1,7,4
c1ccc2oc(-c3csc(NCC4CCCO4)n3)cc2c1 (configuration not stated),-24,-58,80*,-49,-10,-279
Cc1cccc(OCC(=O)Nc2nc3ccc([N+](=O)[O-])cc3s2)c1,4,-5,1,-4,59*,-14
CCN(CC(=O)Nc1ccc2c(c1)OCCO2)C(=O)COc1cc(C)ccc1Cl,1,9,87*,-7,-3,-8
COC(C)(C)[C@H](O)COc1c2ccoc2cc2oc(=O)ccc12,1,-4,-17,8,-24,7
CCCC(C(=O)NC(C)(C)C)N(C(=O)c1snc(C(N)=O)c1N)c1ccc2c(c1)OCCO2 (configuration not stated),35,20,86*,18,82*,20
CC1=CN2C(=N)/C(=C/c3ccc([N+](=O)[O-])o3)C(=O)N=C2S1,-24,89*,45,94*,-19,107*
CCN(CC)S(=O)(=O)c1ccc2nnn(O)c2c1,-12,-3,12,6,5,13
CN(C)/C=C1\Oc2ccc3ccccc3c2C1=O,-28,-66,14,27,18,-265
CN(Cc1ccccc1)c1ncnc(N)c1[N+](=O)[O-],8,-25,34,17,27,-5
C=CCSc1nc2c(N)ncnc2n1C1OC(CO)C(O)C1O (configuration not stated),-10,.,13,-9,-11,-2
COc1ccc(CN(CCO)CCO)cc1[N+](=O)[O-],11,-4,-1,13,-1,7
CCn1c(=O)c2cc(C(=O)Nc3ccc(OC)cc3OC)sc2c2ccccc21,-29,36,-25,-1,-3,17
Cc1cc(C(=O)NCc2csc(-c3ccccc3)n2)no1,-11,-41,-18,-100,-45,-130
O=C(C=Cc1cccc(O)c1)c1ccccc1O,19,-9,65*,-8,-16,45
